HCV inhibitor – HCV inhibition | Huh7.5.1 HCVcc-Cre infection, luciferase reporter, 44 h | Potency, µM (top dose mostly 41.8 µM), most hits filed as inhibitors | 340,000 tested, 3.4% active
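Infectious HCVcc-Cre (~0.5 moi) was added to cells just after compound, with cells seeded 4 h earlier at 1,000 per well. Luciferase activity after 44 h culture reported infection; substrate was incubated 15 min at room temperature before reading.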
Shiga toxin inh – Shiga toxin inhibition. AID 2315. inhibition, % at 38.7 µM. 290,000 tested, 9.2% active. Vero cells, Shiga toxin protein synthesis inhibition reporter; in the data active = inhibition mostly above about 28%, no sharp cut-off; inactive = mostly below about 43%
Pf growth 48h – P. falciparum growth inhibition at 48 hours (one generation). P. falciparum luciferase growth in erythrocytes, 48 h. Potency, µM (titrated, usually from 28.7 µM), hits mostly inhibitors. 310,000 tested, 5.9% active. AID 504832
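Read-out is firefly luciferase luminescence from an integrated reporter in P. falciparum, so falling signal marks reduced parasite growth. Infected erythrocytes were at 2% hematocrit and 0.1% parasitemia (final) in Albumax-supplemented RPMI 1640.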
Cycloheximide cs – counter-screen for Shiga toxin inhibitors: cycloheximide protein synthesis inhibition; 300,000 tested, 12% active; cell reporter, cycloheximide protein synthesis inhibition counterscreen; max response, %; AID 2314; in the data active = max response mostly above about 13%, no sharp cut-off; inactive = mostly below about 14%; also: read at 38.3 µM for the half of the compounds with a filed dose
HCMV inh – blocks human cytomegalovirus replication; HFF cells, HCMV-luciferase reporter, 72 h; hits give low values; activity change, negative = inhibition, % at 57.5 µM; AID 1259415; 410,000 tested, 4.5% active; in the data active = activity change below about -60%; inconclusive = no clear call, values can overlap the other calls; inactive = above about -39%
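Luciferase read-out from HCMV-luciferase-infected HFFs (MOI 1 PFU/cell) 72 h post infection at 37C; compounds added after 16 h cell attachment; activity normalized between buffer-only basal and Salinomycin (10uM) inhibitor controls.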
Pf growth 96h – P. falciparum growth inhibition at 96 hour, primary screen for plastid delayed-death inhibitors; AID 504834; Potency, µM (doses to about 28.7 µM), most hits filed as inhibitors; 320,000 tested, 6.9% active; P. falciparum luciferase reporter growth, 96 h
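P. falciparum expressing integrated firefly luciferase grown in erythrocytes (2% hematocrit, 0.05% parasitemia final) with compounds for 96 hours at 37 C, 5% CO2. Growth inhibition read as loss of luminescence after adding luciferase detection reagent.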
Numbers stand for hits; 0 = inactive; ? = inconclusive; - = not tested or not shown; [ ] = another dose, or the depositor's remark. Hits are enriched below; roughly 21% of the tested compounds scored in any of these assays. Unless noted, calls follow the shape of the dose curve; as a rule, active = well fitted inhibition curve with a large enough effect; inconclusive = small, poorly fitted or top-dose-only effect, or another doubt; inactive = no such curve, though single readings can be large or run the other way.

SMILES	HCV inhibitor	Shiga toxin inh	Pf growth 48h	Cycloheximide cs	HCMV inh	Pf growth 96h
Cc1ccccc1OCC(=O)Nc1cc(S(=O)(=O)N2CCOCC2)ccc1N1CCCC1	?	-	10µM	-	0	7.4µM
CC(C)CC(=O)Nc1nnc(SCc2cc(=O)n3ccccc3n2)s1	-	-	-	-	0	-
CN(C)C(=O)c1ccc(N=Nc2c(O)c3ccccc3[nH]c2=O)cc1	0	-	-	-	0	-
CCCc1c(C)c2cc(C)ccc2[nH]c1=O	0	0	0	0	0	9.3µM
O=c1c(N2CCOCC2)c(N2CCOCC2)c1=O	0	0	0	0	0	0
Cc1cc(C(=O)N2CCN(c3cccc(C)c3C)CC2)c2c(C)nn(-c3ccccc3)c2n1	-	-	-	-	0	-
Cc1ccccc1NCc1nc2ccccc2n1CCOc1ccccc1	-	-	-	-	0	-
COC(=O)c1ccc2c(=O)n(CCCCCC(=O)N3CCN(c4cc(Cl)ccc4C)CC3)c(=O)[nH]c2c1	-	-	-	-	0	-
Cc1ccc(C(=O)c2cn(CC(=O)Nc3ccc(C(C)C)cc3)c3nc(C)ccc3c2=O)cc1	-	-	-	-	0	-
Cc1noc(NS(=O)(=O)c2ccc(NC(=O)CSc3nc4c(cc3C#N)CCCC4)cc2)c1C	0	0	-	0	0	?
Cc1cc(O)c(C(=O)Nc2cccc(Cl)c2)c(=O)n1C	0	47	0	0	0	?
COc1ccc(C(=O)NCCSc2ccccc2)cc1	0	21	0	46	0	?
CCOC(=O)C1(CCOc2ccccc2)CCN(Cc2nccn2CC)CC1	?	0	?	0	0	0
O=c1c2cc3c(cc2nc2sc(Nc4ccccc4)nn12)OCO3	-	-	-	-	0	-
COc1nc(OC/C(N)=N/O)nc(N2CCOCC2)n1	0	0	0	0	0	0
CCOc1ccc(CNC(=O)C2=Cc3cccc(OC)c3OC2)cc1	-	-	-	-	0	-
Cc1[nH]c2ccccc2c1CCNC(=O)c1ccc2nccnc2c1	0	-	0	15	0	0
CCC(=O)N1CCN(c2ccc(Cl)cc2NC(=O)c2ccc3c(c2)OCCO3)CC1	0	0	?	0	-61	0
O=C(NCCc1c[nH]c2ccccc12)C1CCC(Cn2c(=S)[nH]c3ccccc3c2=O)CC1 (stereo unspecified)	4.5µM	0	-	0	-68	?
CCOc1ncccc1C(=O)N1CCCSC1=Nc1ccc(C(C)=O)cc1	0	0	?	0	0	?
O=C(CSc1oc(-c2ccccc2)nc1S(=O)(=O)c1ccc(Cl)cc1)c1ccccc1	-	-	-	-	0	-
CC(C)(C)OC(=O)N1CCC(NC(=O)c2[nH]c(C(F)(F)F)nc2-c2ccccc2)CC1	-	-	-	-	0	-
Cc1ccc(-c2cc(-c3ccccc3)cc(-c3ccccc3)[n+]2-c2ccccc2C(=O)O)cc1	?	-	10µM	-	-67	2.9µM
CCn1nc(C)c2c(-c3ccccc3)cc(=O)n(C(C)C(=O)NCCC(C)C)c21 (stereo unspecified)	-	-	-	-	0	-
Cc1cc(O)cc(C)c1Cl	0	-	15µM	-	0	8.5µM
SMILES	HCV inhibitor	Shiga toxin inh	Pf growth 48h	Cycloheximide cs	HCMV inh	Pf growth 96h
O=C(NNc1nc2ccccc2s1)Nc1ccccc1	0	29	0	37	0	0
CC1(C)Cc2c(c(-c3ccco3)nc3sc4c(NCCCO)ncnc4c23)CO1	?	0	?	0	-65	4.1µM
Cc1ccsc1C(=O)OCC(=O)NCc1ccc(Cl)cc1	0	-	0	-	0	0
CC(C)NC(=O)c1cc(-c2cccs2)on1	0	57	0	31	0	-
COc1ccc(-c2ccc(CN3C(C(C)C)C(=O)N(Cc4cn(Cc5ccco5)nn4)CCS3(=O)=O)cc2)cc1OC (stereo unspecified)	-	-	-	-	0	-
CN(Cc1cc2ccccc2[nH]c1=O)S(=O)(=O)c1ccccc1	0	0	0	19	0	0
CC(C)CCNC(=O)C(=O)Nc1c2c(nn1-c1ccc(Cl)cc1)CSC2	-	-	-	-	0	-
O=C(OCC(=O)N1CCOCC1)c1cc(=O)[nH]c2ccccc12	0	-	-	-	0	-
Cc1ccc(-c2csc(NC(=O)C3CSC4(C)CCC(=O)N34)n2)cc1 (stereo unspecified)	0	-	0	-	0	0
COCCN1Cc2cccc(C(=O)Nc3ccc(C)c(F)c3)c2C1=O	-	-	-	-	0	-
CCn1c(SCC(=O)N2CCCC(C)C2)nnc1-c1ccco1 (stereo unspecified)	0	0	0	0	0	?
CC(C)(C)C1=CC(=O)C(N2CCOCC2)=CC1=O	0	0	10µM	0	0	15µM
COc1cc(CN2CCCC(C)C2)ccc1OCc1ccccc1 (stereo unspecified)	0	36	0	17	0	0
CCOC(=O)[C@@H]1[C@H]2COc3ccc(Br)cc3[C@H]2N2C(=O)N(c3ccc(C(F)(F)F)cc3)C(=O)[C@]12C	0	-	-	-	-76	-
Cc1cc(NC(=O)c2cc(-c3ccco3)on2)no1	0	0	0	0	0	0
Cc1ccn2c(C(=O)N/N=C\c3cccs3)c(C)nc2c1	?	0	0	16	0	?
O=C(Nc1cccc(-c2csc(Nc3ccccc3)n2)c1)c1cc([N+](=O)[O-])cc(C(F)(F)F)c1	?	27	?	18	0	?
Cc1ccc(S(=O)(=O)NC2=C(N3CCN(c4ccccc4F)CC3)C(=O)c3ccccc3C2=O)cc1	?	0	?	0	0	?
C=CCc1ccc(OCCCCN2CCC(C)CC2)c(OC)c1	?	0	0	0	0	0
COc1cc(C(=O)Nc2ccc3c(c2)Cc2ccccc2-3)cc(OC)c1OC	?	0	0	0	0	?
Cc1ccc(C(c2sc3ncnn3c2O)N2CCC(C)CC2)cc1 (stereo unspecified)	0	0	?	0	0	5.86µM
COC(=O)C1=C(c2ccc(F)cc2OCc2ccccc2)C[C@@H]2CC[C@H]1N2C(=O)NC1CC1	0	-	?	-	0	?
O=C(N/C(=C/c1ccc(F)cc1)C(=O)N1CCCCC1)c1ccco1	0	0	0	0	0	0
COc1cc(C2C(C(=O)Nc3ccccc3C)=C(C)Nc3nc(SCc4cc(C)ccc4C)nn32)ccc1O (stereo unspecified)	-	0	-	0	-74	-
Cc1cccc(C(=O)Oc2ccc3ccc(O)cc3c2)c1	?	-	0	24.8	0	?
CCOC(=O)c1ccc(N2Cc3ccccc3C2=NC(=O)c2ccncc2)cc1	0	58	?	28	0	?
CCOC(=O)[C@@H]1[C@H]2COc3ccc(Br)cc3[C@H]2N2C(=O)N(c3ccc(F)cc3)C(=O)[C@@]12C	0	0	5.9µM	0	-	?
